Experimental data: PubChem BioAssay (NCI)
This is part of a sample that, as a whole, favours compounds with a hit. Of some 83,000 tested, about 20% had one in any assay.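 Plates (96-well) were seeded with cells, treated with compound at one concentration, and incubated for 48 hours before percent growth was determined.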 Unmarked numbers belong to inactive results. The source made the active and inactive calls. How the source made its calls: active means growth percent below 10; inactive means the rest.

What was measured:
Experiment in all cases: NCI-60 one-dose screen, 48 h (100 = growth as untreated, 0 = no growth, -100 = all killed)
Conditions in all cases: 10 µM unless noted
SK-MEL-2 melanoma = test system: SK-MEL-2 melanoma
EKVX NSCLC = test system: EKVX NSCLC
SN12C renal = test system: SN12C renal
UO-31 renal = test system: UO-31 renal
TK-10 renal = test system: TK-10 renal
ACHN renal = test system: ACHN renal
CAKI-1 renal = test system: CAKI-1 renal
A498 renal = test system: A498 renal
CCRF-CEM leukemia = test system: CCRF-CEM leukemia
MOLT-4 leukemia = test system: MOLT-4 leukemia

Row | SMILES | growth (SK-MEL-2 melanoma) | growth (EKVX NSCLC) | growth (SN12C renal) | growth (UO-31 renal) | growth (TK-10 renal) | growth (ACHN renal) | growth (CAKI-1 renal) | growth (A498 renal) | growth (CCRF-CEM leukemia) | growth (MOLT-4 leukemia)
1 | CCCC[n+]1ccc(SCC(=O)n2ccc3ccccc32)c2ccccc21 | 99.9% | 88.1% | 96.5% | 76.5% | 141% | 104% | 81.9% | 111% | 87.3% | 83.1%
2 | N#Cc1c(-c2cccs2)cc(-c2cnccn2)nc1SCC(=O)N/N=C/c1ccc(Cl)cc1 | 121% | 93.5% | 104% | 92.6% | 130% | 102% | 90.8% | 87.1% | 87.6% | 102%
3 | Cc1ccc(C(=O)CSc2nnc(-c3ccc(-c4ccc(Cl)cc4)nc3C)o2)cc1 | 112% | 68.6% | 99.7% | 93.9% | 191% | 95.4% | 95.8% | 98.2% | 108% | 103%
4 | CCNCCOc1ccc(/C(=C(/CC)c2ccc(Cl)cc2)c2ccc(OCCCN(C)C)cc2)cc1 | -84% (active) | -84.4% (active) | -85.6% (active) | -95.6% (active) | -89.8% (active) | -98% (active) | -75.1% (active) | -86.3% (active) | -37.5% (active) | -62.6% (active)
5 | COC(=O)c1cccc(NC2=C(Cl)C(=O)c3nc(C)ccc3C2=O)c1 | 101% | 54.3% | 93.1% | 48.5% | 128% | 0.427% (active) | 103% | 71% | 5.63% (active) | 19.7%
6 | CCOP(=O)(OCC)OC[C@]12CCC(C)(C)CC1C1=CC[C@@H]3[C@@]4(C)CCCNC(C)(C)[C@@H]4CC[C@@]3(C)[C@]1(C)CC2 (stereo not given in full) | 121% | 69.7% | 80.8% | 58.2% | 90.4% | 83.5% | 53.7% | 85.2% | 28.1% | 2.26% (active)
7 | Cc1ccc2c(n1)C(=O)C(Cl)=C(Nc1ccccc1C(=O)OC(C)(C)C)C2=O | 93.6% | 28% | 52.6% | -62.7% (active) | -84.6% (active) | -73.6% (active) | -92.4% (active) | 92.3% | -27.1% (active) | -32.6% (active)
8 | NS(=O)(=O)c1ccc(Nc2nc(N/N=C/C=C/c3ccccc3)nc(Nc3ccccc3)n2)cc1 | 45% | 71.3% | 48.1% | 39.6% | 86.8% | 38.5% | 46.1% | 40.2% | 24.8% | 12.3%
9 | Cc1[nH]c(C(=O)Nc2ccc(C(=O)NCC3CCNCC3)cc2OC(C)C)c(Cl)c1Cl | 97.9% | 82.8% | 81.4% | 88.6% | 90.2% | 99.9% | 76.7% | 79.4% | 32.6% | 19.6%
10 | CC(=O)C1=C(C)NC(NNc2ccccc2)=NC1c1ccc([N+](=O)[O-])cc1 (stereo not given) | 102% | 80% | 98.8% | 73.3% | 109% | 76% | 43.3% | 91.9% | 89.7% | 82.6%
11 | CCOC(=O)Nc1ccc2c(ccn2C(=O)c2cccc(F)c2)c1 | 32% | 44.1% | 48.7% | 49.9% | 59.9% | 53.4% | 45.1% | -6.19% (active) | 16.7% | 30.2%
12 | COc1cc(/C=N\NC(=O)c2ccc3nc(-c4ccc(Br)cc4)[nH]c3c2)cc(OC)c1OC | 60.2% | 78.2% | 63.4% | 72.3% | 58.9% | 60.9% | 33.2% | 20.8% | 25.8% | 31.6%
13 | N#Cc1c(-c2cccs2)cc(-c2cnccn2)nc1SCC(=O)N/N=C/c1ccncc1 | 121% | 99% | 110% | 88.4% | 128% | 109% | 95.9% | 116% | 103% | 117%
14 | CCOC(=O)C1=C(C)NC(C)=C(C(=O)OCc2ccccc2)C1c1cccc(C#N)c1 (stereo not given) | 24.9% | 37.1% | 36.5% | 43.8% | 83.7% | 47.1% | 32.4% | -4.45% (active) | 25.5% | 31.5%
15 | Cc1cc2nc3c4cc(C#N)ccc4n(CCN(C)C)c3nc2cc1C | -86.7% (active) | -7.83% (active) | 2.81% (active) | -27.9% (active) | -2.16% (active) | -13.7% (active) | -27.3% (active) | -44% (active) | 3.32% (active) | 3.23% (active)
16 | COC(=O)CCSC1=C(C)C(=O)c2ccccc2C1=O | 107% | 74.2% | 92.5% | 64.6% | 162% | 82.6% | 80.4% | 116% | 45.7% | 31.8%
17 | COc1cc2cc(Oc3ccc(NC(=O)Nc4ccc(F)c(C(F)(F)F)c4)cc3)c(C)nc2cc1OCCN(C)C | 115% | 97.6% | 96.4% | 86.6% | 106% | 106% | 85.1% | 93.6% | 15.8% | 89.5%
18 | CC(=O)Nc1cc(N2CCOCC2)c2nc(NC(=O)c3[nH]c(C)c(Cl)c3Cl)sc2c1 | 83% | 85.1% | 49.8% | 57.9% | 112% | 49.3% | 93.1% | 95.6% | 74.2% | 65%
19 | CNCCN(C)c1ccc(Nc2cc(NC3CC3)n3ncc(C#N)c3n2)cc1NC(C)=O | -20.4% (active) | 7.67% (active) | 22.4% | 6.68% (active) | -29.9% (active) | 15.1% | -36.6% (active) | -36.5% (active) | 13.2% | 8.27% (active)
20 | O=C(CCCCCCNC(=O)C(O)(O)C(F)(F)F)Nc1ccc(Br)cc1 | -24.7% (active) | 33.3% | 20.1% | -2.06% (active) | -2.6% (active) | -15.8% (active) | -13.9% (active) | -13.9% (active) | 23.9% | 13.2%
21 | O=C(Nc1ccccc1)Nc1nc2ccc([N+](=O)[O-])cc2[nH]1 | 53.9% | 43.6% | 62.7% | 44.2% | 39.1% | 37.6% | 27.1% | 11.1% | 52.2% | 55.7%

Row | SMILES | growth (SK-MEL-2 melanoma) | growth (EKVX NSCLC) | growth (SN12C renal) | growth (UO-31 renal) | growth (TK-10 renal) | growth (ACHN renal) | growth (CAKI-1 renal) | growth (A498 renal) | growth (CCRF-CEM leukemia) | growth (MOLT-4 leukemia)
22 | NC(N)=NS(=O)(=O)c1ccc(N=Nc2c(N)nn(-c3ccc([N+](=O)[O-])cc3[N+](=O)[O-])c2N)cc1 | 106% | 99% | 101% | 82.5% | 120% | 101% | 90.5% | 94.5% | 97.7% | 99.4%
23 | O=[N+]([O-])c1ccc(NC(=S)NNC(=S)Nc2ccc(Br)cc2)cc1 | 105% | 83.5% | 88.3% | 70% | 127% | 70.8% | 75.6% | 82.5% | 89.1% | 74.9%
24 | COc1ccccc1N1CCN(C2=C(Cl)C(=O)c3ncccc3C2=O)CC1 | 95.5% | 98.2% | 88.3% | 44.5% | 148% | 45.7% | 63.6% | 115% | 11.5% | 38.3%
25 | COc1ccc(/C=N/N=C(/c2ccccc2)c2ccc3nc(-c4ccc(Cl)cc4)[nH]c3c2)cc1 | 89.1% | 91.9% | 85.4% | 78.7% | 81.9% | 87.5% | 72.4% | 59.8% | 68.1% | 53.2%
26 | O=C(CCl)Nc1ccc(NC(=O)c2cc(Cl)ccc2O)c(Cl)c1 | 92% | 95.9% | 68.4% | 54.7% | 129% | 85.8% | 59.2% | 100% | 9.8% (active) | 25.7%
27 | Cc1ccsc1[C@H]1c2[nH]c3ccccc3c2C[C@H]2C(=O)N(CCCCCCC(=O)NO)CC(=O)N12 | 92% | 87.3% | 86.5% | 75.6% | 84% | 93.5% | 90.6% | 109% | 26.5% | 40%
28 | CS(=O)(=O)c1ccc(/C(=N/N=C(N)N)c2ccc(Cl)cc2)cc1 | 93.7% | 91% | 95.7% | 84.4% | 76.1% | 99.1% | 59.5% | 76.9% | 94.3% | 99.1%
29 | CCOC(=O)C1=C(C)NC(C)=C(C(=O)OC(C)C)C1c1cccc(C#N)c1 (stereo not given) | 106% | 90.7% | 97.8% | 93.3% | 106% | 96.7% | 84.7% | 83.9% | 103% | 88.8%
30 | Cc1[nH]c(C(=O)Nc2ccccc2OCc2cccc(C(=O)NC3CCNC3)c2)c(Cl)c1Cl (stereo not given) | 101% | 79.6% | -33.5% (active) | 84.9% | 101% | 74.9% | 27.5% | 79.7% | 6.3% (active) | 1.73% (active)
31 | COc1ccc([C@@H]2C(=O)N(c3cc(OC)c(OC)c(OC)c3)[C@H]2c2ccc(OC)c(O)c2)cc1 | 21.3% | 48.4% | 27.3% | 25.4% | 113% | 28.3% | 21% | -28.5% (active) | 21.5% | 16%
32 | Cc1ccc(CSC2=C(Cl)CN(c3ccc(Cl)cc3)C2=O)cc1 | 104% | 104% | 104% | 78.6% | 115% | 107% | 94.5% | 113% | 106% | 110%
33 | CN1CCN(Cc2ccc(NC(=O)c3cncc(C#Cc4cnc5ccc(OCC6COC6)nn45)c3)cc2C(F)(F)F)CC1 | -78.4% (active) | -71.6% (active) | -30.6% (active) | -92.3% (active) | -82.2% (active) | -96.5% (active) | -92.8% (active) | -93.7% (active) | -8.07% (active) | 1.49% (active)
34 | Cc1cc(NS(=O)(=O)c2ccc(NC(=O)CSc3nc4ccccc4c(=O)n3-c3ccccc3)cc2)no1 | 109% | 96.8% | 101% | 85.9% | 108% | 98.1% | 94.9% | 99.6% | 96.8% | 107%
35 | COc1ccc(C(C)=C(c2ccc(OCCN3CCCCCC3)cc2)c2ccc(OCCN3CCCCCC3)cc2)cc1 | -65.2% (active) | 1.68% (active) | 0.944% (active) | -79.3% (active) | 27.1% | -57.8% (active) | -45.9% (active) | 27.9% | 0.672% (active) | -5.35% (active)
36 | Cc1ccc2c(n1)C(=O)C(Cl)=C(Nc1cccc(C)c1C)C2=O | -42% (active) | 31.2% | -73.4% (active) | -22.8% (active) | 142% | -25.5% (active) | 56.5% | 64% | 2.35% (active) | -10.3% (active)
37 | Cc1[nH]c(C(=O)Nc2ccc(C(N)=O)cc2N2CCOC(C)C2)c(Cl)c1Cl (stereo not given) | 104% | 93.1% | 96.4% | 82.6% | 100% | 88.4% | 98.4% | 72.4% | 99.5% | 96.4%
38 | OCC(Nc1ncnc2ccc(-c3cnc4cnccn34)cc12)c1ccccc1 (stereo not given) | 45% | 52.3% | 80.7% | 36.6% | 40% | 43.3% | 41.7% | 76.4% | 80.5% | 76.1%
39 | O=C(N/N=C/c1cc2ccccc2nc1Cl)c1cc(-c2nc3ccccc3[nH]2)nc2ccccc12 | 82.8% | 93.5% | 99.9% | 70.7% | 91.7% | 89% | 71.6% | 54.6% | 87.8% | 82.2%
40 | Fc1ccc(-c2cn3c(-c4c[nH]c5ccc(Br)cc45)csc3n2)cc1 | 90.5% | 64.9% | 52.4% | 47.8% | 80.3% | 49% | 38.3% | 91.3% | 70.3% | 63.9%
41 | CCOC(=O)c1ccc(NC2=C(Cl)C(=O)c3nc(C)ccc3C2=O)cc1 | 78.2% | 68.4% | 75.8% | 2.37% (active) | 99.4% | -9.88% (active) | 75.4% | 68.3% | 6.88% (active) | 16.3%
